{
  "source": "PubChem BioAssay (EPA / NIEHS)",
  "note": "Inconclusive results are not listed. The source made the active and inactive calls. Rule for the calls: active = hit-call score of the fitted dose curve at least 0.9, where 1 is the maximum; inconclusive = response in the unintended direction; inactive = score below 0.9.",
  "data": [
    {"read-out": "alkyl and aryl transferase (GSTA2), GSTA2 (gene 2939)", "assay": "CLD_GSTA2_48hr: CellzDirect (CLD) Gene Expression Assay for alkyl and aryl transferase (GSTA2) at 48 hours (AID 2283708);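 note: active means mRNA induction above DMSO vehicle baseline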", "method": "CLD_48hr is a cell-based, multiplexed-readout assay that uses hepatocyte, a human liver primary cell, with measurements taken at 48 hours after chemical dosing in a 96-well plate.CLD_GSTA2_48hr is one of 16 assay component(s) measured or calculated from the CLD_48hr assay. It is designed to make measurements of mRNA induction, a form of inducible reporter, as detected with chemiluminescence signals by Quantitative Nuclease Protection Assay (qNPA) technology.Data from the assay component CLD_GSTA2_48hr was analyzed at the endpoint, CLD_GSTA2_48hr, in the positive analysis fitting direction relative to DMSO as the negative control and baseline of activity. Using a type of inducible reporter, gain-of-signal activity can be used to understand changes in the reporter gene as they relate to the gene GSTA2. Furthermore, this assay endpoint can be referred to as a primary readout. To generalize the intended target to other relatable targets, this assay endpoint is annotated to the transferase intended target family, where subfamily is alkyl and aryl transferase.\nHuman hepatocyte cultures were treated daily for two consecutive days with fresh dosing solutions containing appropriate concentrations of the 320 ToxCast chemicals (chemical identities were blinded to CellzDirect and other ToxCast collaborators), vehicle control (0.2% DMSO), and positive control inducers as summarized in Table 1. […] These replicate data, coupled with internal replicates designed within the blinded ToxCast chemical library, provided additional data to evaluate interindividual differences between hepatocyte preparations and their potential impact on chemical profiles.Cell morphology and integrity were evaluated using phase-contrast microscopy as an indicator of hepatocyte cell health (Tyson & Green, 1987). Cultures for each treatment group (i.e., media, vehicle [0.2% DMSO], positive control inducers [multiple concentrations], and the ToxCast chemicals [multiple concentrations]) were observed and cell morphology was assessed relative to vehicle control cultures at each harvest time point (0, 6, 24, or 48 h). […] Images were evaluated at the conclusion of the study to assess changes in cell integrity and account for the effects of chemical exposure on uncharacteristic changes in concentration-dependent gene expression profiles. The results from these determinations of apparent cytotoxicity were annotated (yes/no) alongside the corresponding qNPA data for reference.At the conclusion of each treatment period, hepatocyte cultures (96-well) were washed with 1 volume of HBSS, lysed by addition of 25 ul ArrayPlate lysis buffer (HTG, Tucson, AZ), and 70 ul/well of Denaturation Oil, denatured by incubation at 95C for 10 min, and frozen at approximately -70C until analysis by nuclease protection assay (qNPA) (Roberts et al., 2007). For qNPA analysis, cell lysates were thawed at 50C for approximately 30 min, qNPA probes were added, and samples were incubated at 95C for 10 min to begin the detection process by denaturing the target RNA, dissociating the duplexes and secondary structure hybridization. At the conclusion of the hybridization period, S1 nuclease reagent was added to each sample to digest all nonprotected nucleotides at 50C for 60-90 min. At the conclusion of the S1 nuclease digestions, all reactions were stopped by transfer of all the samples to fresh plates containing stop solution and incubated at 95C for 15 min to deactivate the enzyme, dissociate the mRNA/ DNA probe heterodimers, and hydrolyze the resulting single stranded mRNA, leaving a stoichiometric amount of single-stranded DNA nuclease protection probe, unmodified in sequence, as the only intact oligonucleotide left in the sample. Neutralization solution was subsequently applied to cooled (room temperature) plates, and samples were transferred to ArrayPlates for overnight incubations at 50Cto allow probes to be captured onto programmed locations on the ArrayPlates. […]", "values": [
      {"smiles": "CCC(C)Nc1c([N+](=O)[O-])cc(C(C)(C)C)cc1[N+](=O)[O-]", "note": "(stereo not given)", "AC50": "4.11 µM (active)"},
      {"smiles": "OCCOc1ccccc1", "outcome": "inactive"},
      {"smiles": "C[C@H]1[C@H](c2ccc(Cl)cc2)SC(=O)N1C(=O)NC1CCCCC1", "AC50": "34.4 µM (active)"},
      {"smiles": "CC(C)(C)C(O)C(Oc1ccc(Cl)cc1)n1cncn1", "note": "(stereo not given)", "outcome": "inactive"},
      {"smiles": "CN1CSC(=S)N(C)C1", "outcome": "inactive"},
      {"smiles": "CC[C@H](C)[C@H]1O[C@]2(C=C[C@@H]1C)C[C@@H]1C[C@@H](C/C=C(\\C)[C@@H](O[C@H]3C[C@H](OC)[C@@H](O[C@H]4C[C@H](OC)[C@@H](O)[C@H](C)O4)[C@H](C)O3)[C@@H](C)/C=C/C=C3\\CO[C@@H]4[C@H](O)C(C)=C[C@@H](C(=O)O1)[C@]34O)O2", "note": "(tested in a mixture with another compound)", "outcome": "inactive"},
      {"smiles": "Oc1cc(Cl)ccc1Oc1ccc(Cl)cc1Cl", "outcome": "inactive"},
      {"smiles": "COc1cc(OC)nc(NC(=O)NS(=O)(=O)c2cc(NC=O)ccc2C(=O)N(C)C)n1", "outcome": "inactive"},
      {"smiles": "CCOc1nc(NC)nc(NC(=O)NS(=O)(=O)c2ccccc2C(=O)OC)n1", "outcome": "inactive"},
      {"smiles": "Clc1ccccc1-c1nnc(-c2ccccc2Cl)nn1", "outcome": "inactive"},
      {"smiles": "CCC(C)(C)C(=O)OC1=C(c2ccc(Cl)cc2Cl)C(=O)OC12CCCCC2", "outcome": "inactive"},
      {"smiles": "CC1(C)C(C=C(Cl)Cl)C1C(=O)OC(C#N)c1ccc(F)c(Oc2ccccc2)c1", "note": "(stereo not given)", "outcome": "inactive"},
      {"smiles": "O=C(Nc1ccccc1)Nc1cnns1", "outcome": "inactive"},
      {"smiles": "COC(=O)c1ccccc1S(=O)(=O)NC(=O)Nc1nc(C)nc(OC)n1", "outcome": "inactive"},
      {"smiles": "Cc1[nH]c(=O)n(C(C)(C)C)c(=O)c1Cl", "outcome": "inactive"},
      {"smiles": "CC(C)N(C(=O)COc1nnc(C(F)(F)F)s1)c1ccc(F)cc1", "outcome": "inactive"},
      {"smiles": "[2H]C1([2H])[n+]2ccccc2-c2cccc[n+]2C1([2H])[2H]", "outcome": "inactive"},
      {"smiles": "CNC(=O)Oc1cccc(N=CN(C)C)c1", "outcome": "inactive"},
      {"smiles": "CCOCN(C(=O)CCl)c1c(C)cccc1CC", "AC50": "20 µM (active)"},
      {"smiles": "CCCN(CCC)c1c([N+](=O)[O-])cc(C(F)(F)F)cc1[N+](=O)[O-]", "outcome": "inactive"},
      {"smiles": "ClC1C(Cl)C(Cl)C(Cl)C(Cl)C1Cl", "note": "(stereo not given)", "outcome": "inactive"},
      {"smiles": "CCN(CC)C(=O)SCc1ccc(Cl)cc1", "outcome": "inactive"},
      {"smiles": "CCCN(CCOc1c(Cl)cc(Cl)cc1Cl)C(=O)n1ccnc1", "outcome": "inactive"},
      {"smiles": "Oc1ccc(Cl)cc1Cc1ccccc1", "outcome": "inactive"},
      {"smiles": "O=[N+]([O-])c1c(Cl)c(Cl)c(Cl)c(Cl)c1Cl", "outcome": "inactive"},
      {"smiles": "CC1(c2ccc(Oc3ccccc3)cc2)OC(=O)N(Nc2ccccc2)C1=O", "note": "(stereo not given)", "outcome": "inactive"},
      {"smiles": "COC(=O)c1ccccc1CS(=O)(=O)NC(=O)Nc1nc(OC)cc(OC)n1", "outcome": "inactive"},
      {"smiles": "COP(=O)(OC)OC=C(Cl)Cl", "outcome": "inactive"},
      {"smiles": "C#CCN1C(=O)COc2cc(F)c(N3C(=O)C4=C(CCCC4)C3=O)cc21", "outcome": "inactive"},
      {"smiles": "N#Cc1c(Cl)c(Cl)c(Cl)c(C#N)c1Cl", "outcome": "inactive"},
      {"smiles": "CCOC1Oc2ccc(OS(C)(=O)=O)cc2C1(C)C", "note": "(stereo not given)", "outcome": "inactive"},
      {"smiles": "COC(=O)c1ccccc1S(=O)(=O)NC(=O)N(C)c1nc(C)nc(OC)n1", "outcome": "inactive"},
      {"smiles": "CCC(C)(NC(=O)c1cc(Cl)c(C)c(Cl)c1)C(=O)CCl", "note": "(stereo not given)", "outcome": "inactive"},
      {"smiles": "O=C1c2ccccc2C(=O)N1SC(Cl)(Cl)Cl", "outcome": "inactive"},
      {"smiles": "O=[N+]([O-])/N=C1\\NCCN1Cc1ccc(Cl)nc1", "outcome": "inactive"},
      {"smiles": "CC(C)(C)C(O)/C(=C\\c1ccc(Cl)cc1Cl)n1cncn1", "note": "(stereo not given)", "outcome": "inactive"},
      {"smiles": "O=C(O)C(F)(F)C(F)(F)C(F)(F)C(F)(F)C(F)(F)C(F)(F)C(F)(F)F", "outcome": "inactive"},
      {"smiles": "CC(C)OC(=O)Nc1cccc(Cl)c1", "outcome": "inactive"},
      {"smiles": "N#CN", "outcome": "inactive"},
      {"smiles": "CCS(=O)(=O)c1cccnc1S(=O)(=O)NC(=O)Nc1nc(OC)cc(OC)n1", "outcome": "inactive"}
    ]}
  ]
}
